The OligoGym collection

biological target: CYP4A22; assay: pooled miR-30 sensor sort-seq; sequence = guide strand; conditions: shRNA
Note: reference of the scale not given here.

| Sequence | sensor-assay potency score (higher = more potent) |
| --- | --- |
| TTCCTGAATCCGTTGTAGCTCC | -0.657 |
| AATAAGGACAGGCACTTGGGAA | -1.26 |
| TTGATCTTCTCCAGCTCCCCCT | -0.672 |
| TTGGTCTGTGTGCTGATGGGCC | -0.327 |
| TTAATGCACATGGTGGTGTAGG | -1.01 |
| TTCTGTAGTTGAGCCTTCCTCA | 0.294 |
| TCCTTGTCTGACAAGATGCTCC | -1.35 |
| TCAGTTGGATCACTTGGTCTGT | -0.279 |
| TTTCAACACAAGTCGTGCCATG | -0.809 |
| AACACAAGTCGTGCCATGGGGA | -0.895 |
| TTTGGATTTCAACACAAGTCGT | -1.17 |
| TGAGCTCTCTTCCAATGCCTGG | -1.4 |

biological target: CYP4V2; assay: as above; conditions: shRNA

| Sequence | sensor-assay potency score (higher = more potent) |
| --- | --- |
| TTCAACTTGATCCAGATGCCAT | -0.613 |
| TTAGAACTCTGTAACCTGCCAC | 0.681 |
| TTCTTCTCGAATATCTTCATGA | -0.54 |
| TTCTAGACCAAGCTCTTCTCTT | -0.575 |
| ATATCTTCATGACTTAGCCTGT | -0.479 |
| TCAACTGTCCTTCTAGACCAAG | -1.36 |
| TCATTCTATAAACTGCACGGAC | -0.644 |
| TTTTGACCTATACAGTTCCTGG | -1.19 |
| TAACACATTCCAGATACCGAAG | -1.38 |
| TTCTTCAGGTCTTCTACTGTAG | -0.329 |
| TTCTGGTTGGATTCTATCCAAA | -1.62 |

biological target: CYSLTR1; assay: as above; conditions: shRNA

| Sequence | sensor-assay potency score (higher = more potent) |
| --- | --- |
| TAAATTAATCATGTATACTTGG | -0.15 |
| TTTCTGAATGTAGACAGCCTTT | -1.15 |
| TTTGTGAACATAATAGACCACA | -0.314 |
| ATACCTACACACACAAACCTGG | -0.207 |
| TTGACATACAAAGCATAGGTGC | -0.753 |
| TAGAGGTTGACATACAAAGCAT | -0.639 |
| TGACACATAATGCAAGACCAAA | -1.62 |
| TTTTAGTTTGATTGTCTTGTGG | -0.438 |
| TAGAAATGGAGAACTGGTCAAA | -0.616 |
| TTTAGTTTGATTGTCTTGTGGG | 0.715 |
| TTAGTTTGATTGTCTTGTGGGG | 0.0611 |

biological target: CYTH1; assay: as above; conditions: shRNA

| Sequence | sensor-assay potency score (higher = more potent) |
| --- | --- |
| TAACTTGGTCTTTATTGTCGGG | -0.54 |
| TTTCATTAGCTACTTCTGCTAT | -0.232 |
| TTGGTCTTTATTGTCGGGGATA | -1.5 |
| TTGCACTGACAATATCGCTGGG | 0.116 |
| AACTTGGTCTTTATTGTCGGGG | -0.623 |
| TTCTGCTATCTCATCCTTCAGC | -0.329 |
